These results are taken from PubChem BioAssay (NCATS).

The structures appear in SMILES notation. Inconclusive results are not listed. Values without a mark were called inactive. Activity calls are given as the source filed them. Calls come from the whole dose curve; as a rule, active = well fitted curve in the direction sought with a large enough effect; inconclusive = small, poorly fitted or top-dose-only effect, or another doubt; inactive = no such curve, though single readings can be large; an effect the other way counts as inactive or inconclusive.

Assay [1] has as its system CRL-7250. Description: Cytotoxic Profiling of Annotated Libraries Using Quantitative High-Throughput Screening (AID 1296008). For max response: % is set by controls: 0 for no effect and ±100 for the full control effect. Note: nearly all actives have a fitted effect of over 60% in size. As to conditions: Five cell lines viability, CellTiter-Glo ATP luminescence, 48-72 h; max response: stronger effect = lower value. In short, it runs like this:
(§1)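 Cells exposed to compounds for 48 or 72 hr at 37 degrees Celsius. Viability read as ATP-coupled luminescence with CellTiter-Glo after 10 min at room temperature.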
On the technique in general: ATP-based viability assays read luminescence as a measure of living cells.

The subject of assay [2] is HEK293. The assay is described as above. As to conditions: Five cell lines viability, CellTiter-Glo ATP luminescence, 48-72 h; max response: stronger effect = lower value. In short, it runs like this:
as §1

The test system of assay [3] is HaCat. Described as above. As to conditions: Five cell lines viability, CellTiter-Glo ATP luminescence, 48-72 h; max response: stronger effect = lower value. The method in brief: as §1
In assay [4] the test system is KB-3-1. The description is as above. The note with it: Five cell lines viability, CellTiter-Glo ATP luminescence, 48-72 h; max response: stronger effect = lower value. The method in brief:
as §1

Assay [5] deals with NIH3T3. The assay is described as above. The note with it: Five cell lines viability, CellTiter-Glo ATP luminescence, 48-72 h; max response: stronger effect = lower value. In short, it runs like this:
as §1

In assay [6] the test system is NIH3T3. Description: qHTS assay to identify novel small-molecules to repurpose for Merkel cell carcinoma treatment (AID 1296009). Note: nearly all actives have a fitted effect of over 60% in size. As to conditions: MCC and control cell lines, CellTiter-Glo viability, 72 h; at 44.8 µM (top of the series) unless noted. In short, it runs like this:
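Dose-response viability screen; 72 hr exposure at 37 degree celsius; CellTiter-Glo added, 10 min room temperature, luminescence read; RLUs scaled between no-cell and DMSO wells.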

In assay [7] the test system is C33A. Description: Primary qHTS to identify gynecologic anti-cancer compounds using libraries of approved drugs and bioactive compounds (AID 1345084). Note: nearly all actives have a fitted effect of over 55% in size. Note: potency is the fitted concentration of half-maximal effect. As to conditions: Gynecologic cancer cell panel viability, ATPlite luminescence, 48 h; series mostly up to 57.5 µM. The method in brief:
(§2)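 Cell viability after 48 h drug treatment, ATPlite luminescence readout; five doses.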
(In general: Quantitative high-throughput screening tests each substance at several concentrations.)

Assay [8] deals with CAOV3. The assay is described as above. As to conditions: Gynecologic cancer cell panel viability, ATPlite luminescence, 48 h; series mostly up to 57.5 µM. In short, it runs like this: as §2
Assay [9] deals with CASKI. The description is as above. As to conditions: Gynecologic cancer cell panel viability, ATPlite luminescence, 48 h; series mostly up to 57.5 µM. The method in brief: as §2
Assay [10] relates to Es-2. The assay is described as above. The note with it: Gynecologic cancer cell panel viability, ATPlite luminescence, 48 h; series mostly up to 57.5 µM. In short, it runs like this: as §2
For assay [11], the system named is HeLa. The assay is described as above. As to conditions: Gynecologic cancer cell panel viability, ATPlite luminescence, 48 h; series mostly up to 57.5 µM. The method in brief: as §2
Assay [12] has as its system Hek293T. Described as above. As to conditions: Gynecologic cancer cell panel viability, ATPlite luminescence, 48 h, control line for the selectivity index; series mostly up to 57.5 µM. The method in brief: as §2
Assay [13] deals with JEG-3. The description is as above. The note with it: Gynecologic cancer cell panel viability, ATPlite luminescence, 48 h; series mostly up to 57.5 µM. The method in brief:
as §2

The subject of assay [14] is OV90. The description is as above. As to conditions: Gynecologic cancer cell panel viability, ATPlite luminescence, 48 h; series mostly up to 57.5 µM. The method in brief: as §2

Take `CCC(CC)CC1(C(=O)Nc2ccccc2SC(=O)C(C)C)CCCCC1`: the molecule was called inactive in assay [1], in assay [5], in assay [6] and in assay [9]. In addition, the max response was -10.7% in assay [2], -14% in assay [3] and 0.494% in assay [4]. Besides, the Potency result in assay [7], in assay [8], in assay [10], in assay [11], in [12] and in assay [13] was “inactive” in each case. In assay [14], the Potency entry is “inactive”.

In the case of `N#Cc1ccc(C2CCCc3cncn32)cc1` (centres undefined), the max response was -28.9% in [1], -80.6% in assay [2] and 3.15% in [3]. Moreover, the molecule was classed as inactive in [4], in assay [5] and in assay [9]. Moreover, the outcome in assay [6] was “inactive [at 17.4 µM]”. For the same molecule, the Potency result in [7], in assay [8], in assay [12], in assay [13] and in assay [14] was “inactive” each time.

In the case of `CC1=CC[C@@]2(C)CC[C@@](O)(C(C)C)[C@@H]2[C@@H](O)C1`, the max response in assay [1] is 2.53%; in assay [2], 0.0265%; in assay [3] it was 1.77%. In addition, the outcome in assay [4], in assay [5], in assay [6] and in assay [9] was inactive. Also, the Potency result in assay [7], in assay [8], in assay [10], in assay [11], in assay [12] and in assay [13] was “inactive” throughout. Also, the Potency result in [14] was “inactive”.

`C/C(=C\CCC(C)C1CC(O)C2(C)C3CCC4C(C)(C)C(OC5OCC(O)C(O)C5O)CCC45CC35CC(O)C12C)C(=O)O` (centres undefined): the max response in [1] is 3.53%; in assay [2], 0.956%; in [3] it was 3.75%; in assay [4] it was 9.72%. In addition, the call in [5] and in assay [9] was inactive. In addition, the outcome in assay [6] was “inactive [at 17.4 µM]”. Also, the Potency result in [7], in [8], in assay [10], in [11], in assay [12] and in [13] was “inactive” each time. Besides, in assay [14], the Potency result is “inactive”.

For the molecule `CC1=C(CCC(C)O[C@@H]2O[C@H](CO)[C@@H](O)[C@H](O)[C@H]2O)C(C)(C)CC(O)C1` (some centres undefined), the max response in [1] was -1.39%; in assay [2], 1.2%; in assay [3], -0.421%; in [4], 1.93%. Also, the molecule was called inactive in assay [5], in assay [6] and in [9]. For the same molecule, the Potency entry in [7], in assay [8], in assay [10], in assay [11], in assay [12] and in assay [13] was “inactive” throughout. In addition, the Potency result in [14] is “inactive”.

Turning to `O=C(O)[C@H](Cc1ccccc1)Oc1ccc(-c2ccccc2)cc1`, the max response in [1] was -13.4%; in assay [2], 4.06%; in assay [3], -11.4%. In addition, the molecule was called inactive in assay [4], in assay [5], in [6] and in assay [9]. Besides, the Potency result in [7], in assay [8], in [10], in assay [11], in [12] and in assay [13] was “inactive” throughout. The Potency entry in assay [14] was “inactive”.

With `O=C(O)c1ccnc2cc(C(OCC3CCC(F)(F)CC3)c3ccccc3Cl)[nH]c12` (centres undefined), the max response in [1] is 2.57%; in assay [2] it was 4.55%; in assay [3], -20.6%; in assay [4], 8.39%. In addition, the result in assay [5], in [6] and in [9] was inactive. Moreover, the Potency result in [7], in assay [8], in assay [10], in [12], in assay [13] and in assay [14] was “inactive” in each case.

`O=C(OCc1ccccc1O[C@@H]1O[C@H](CO)[C@@H](O)[C@H](O)[C@H]1O)C1(O)C=CCCC1O` (some centres undefined): the max response in [1] was 3.78%; in [2] it was 2.2%; in assay [3], -2.8%; in [4] it was 5.3%. Further, the call in assay [5] and in [9] was inactive. Besides, the outcome in [6] was “inactive [at 17.4 µM]”. The Potency result in [7], in [8], in assay [10], in assay [11], in [12] and in [13] was “inactive” in each case. Also, in [14], the Potency entry is “inactive”.

In the case of `COc1ccc([C@H]2OC[C@H]3[C@@H]2CO[C@@H]3c2ccc(O[C@@H]3O[C@H](CO)C(O)[C@H](O)[C@H]3O)c(OC)c2)cc1OC` (some centres undefined), the max response in [1] is -2.87%; in assay [2] it was 1.89%; in [3], -9.63%; in assay [4] it was -3.78%. The call in [5] and in [9] was inactive. Besides, the outcome in assay [6] was “inactive [at 17.4 µM]”. Moreover, the Potency result in assay [7], in assay [8], in assay [10], in assay [11], in assay [12] and in assay [14] was “inactive” each time.

Consider `COc1ccc(OC)c(C2C(C#N)=C(N)Oc3n[nH]c(-c4ccc5ccccc5c4)c32)c1` (centres undefined), for which the molecule was called inactive in [1], in assay [4], in assay [5], in [6] and in assay [9]. Moreover, the max response in assay [2] was 0.943%; in [3] it was -8.38%. Also, the Potency result in assay [7], in assay [8], in assay [10], in assay [11], in assay [12] and in assay [13] was “inactive” in each case. The Potency entry in assay [14] was “inactive”.

Consider `C=Cc1cc2oc(-c3ccc(O)c(F)c3)nc2cc1O`, for which the outcome in assay [1], in assay [4], in assay [5], in assay [6] and in [9] was inactive. The max response in assay [2] was -3.32%; in assay [3], -11%. Further, the Potency entry in assay [7], in assay [8], in assay [10], in assay [12] and in assay [13] was “inactive” in each case. Further, the Potency in assay [14] was 25.1 µM (active).
